# From PubChem
# POLB inh – qHTS Assay for Inhibitors of DNA Polymerase Beta; Pol beta primer extension/strand displacement, fluorescence kinetic; Potency, µM (doses to about 114 µM), for inactives: top-dose activity change, negative = inhibition, actives largely listed as inhibitors; hit rate 1.3% among 340,000; AID 485314, 2010; further: potency means the concentration at half of the fitted maximal effect; on the % scale 0 is the no-effect control and ±100 the full control effect
#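 Homogeneous kinetic assay of primer extension and strand displacement by 10 nM Pol beta, preincubated 15 min at room temperature with compound before 50 nM substrate (final) was added. Read at 0 and 10 min; four-parameter Hill fit.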
# Pol eta inh-1 – qHTS for Inhibitors of Polymerase Eta. recombinant Pol eta, fluorescent DNA replication assay. Potency, µM (series often up to 114 µM), for the others: at the top dose activity change, negative = inhibition, hits mostly inhibitors. hit rate 1.2% among 390,000. AID 588591, 2011; further: potency means the concentration at half of the fitted maximal effect; on the % scale 0 is the no-effect control and ±100 the full control effect
#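 Pol eta at 10 nM preincubated with compounds 15 min at room temperature; reaction started with fluorescent substrate (50 nM final) and read kinetically at 0 and 10 min.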
# Pol iota inh – qHTS for Inhibitors of Polymerase Iota; DNA polymerase iota (Homo sapiens), Q9UNA4; Pol iota fluorescent replication assay, 10 min; Potency, µM (top dose mostly 115 µM), for the others: top-dose activity, negative = inhibition, most hits filed as inhibitors; hit rate 1% among 390,000; AID 588590, 2011; further: potency means the concentration at half of the fitted maximal effect
#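 Pol iota at 10 nM preincubated 15 min with compounds at room temperature; reaction started with fluorescent substrate, 50 nM final. Fluorescence read kinetically at 0 and 10 min; buffer-only wells as negative control.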
# TDP1 inh – qHTS Assay for Inhibitors of Tyrosyl-DNA Phosphodiesterase (TDP1); Potency, µM (highest dose often 130 µM), for inactives: at the highest dose activity change, negative = inhibition, usual class: inhibitors; recombinant TDP1, AlphaScreen DNA substrate cleavage; Tyrosyl-DNA phosphodiesterase 1 (Homo sapiens), Q9NUW8; hit rate 0.28% among 350,000; further: potency means the concentration at half of the fitted maximal effect; on the % scale 0 is the no-effect control and ±100 the full control effect; nearly all actives have a fitted effect of over 40% in size
#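 Compounds were preincubated with Tdp1 (1 nM final) for 15 min at room temperature before substrate (15 nM final) started a 5 min reaction; beads (10 ug/ml final) were then added for 10 min before AlphaScreen detection.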
# FEN1 inh – qHTS Assay for the Inhibitors of Human Flap endonuclease 1 (FEN1) | Potency, µM (series often up to 114 µM), for inactives: top-dose activity change, negative = inhibition, actives largely listed as inhibitors | P39748 | Recombinant FEN1 flap cleavage, fluorescence, 15 min | hit rate 0.35% among 390,000; further: potency means the concentration at half of the fitted maximal effect; on the % scale 0 is the no-effect control and ±100 the full control effect; nearly all actives have a fitted effect of over 65% in size
#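 Concentration–response screening of FEN1 (10 nM): 15 min compound preincubation at room temperature, reaction started with 50 nM substrate and read at 0 and 15 min. Corrected, normalized data were fitted by a four-parameter Hill equation.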
# Pol kappa inh-1 – qHTS for Inhibitors of Polymerase Kappa; Potency, µM (series often up to 107 µM), for the others: top-dose activity, negative = inhibition, hits mostly inhibitors; purified Pol kappa, fluorescent DNA synthesis assay, 10 min; DNA polymerase kappa (Homo sapiens), Q9UBT6; hit rate 0.53% among 400,000; further: potency means the concentration at half of the fitted maximal effect; on the % scale 0 is the no-effect control and ±100 the full control effect
# Target sequence (Q9UBT6 whole entry, looked up): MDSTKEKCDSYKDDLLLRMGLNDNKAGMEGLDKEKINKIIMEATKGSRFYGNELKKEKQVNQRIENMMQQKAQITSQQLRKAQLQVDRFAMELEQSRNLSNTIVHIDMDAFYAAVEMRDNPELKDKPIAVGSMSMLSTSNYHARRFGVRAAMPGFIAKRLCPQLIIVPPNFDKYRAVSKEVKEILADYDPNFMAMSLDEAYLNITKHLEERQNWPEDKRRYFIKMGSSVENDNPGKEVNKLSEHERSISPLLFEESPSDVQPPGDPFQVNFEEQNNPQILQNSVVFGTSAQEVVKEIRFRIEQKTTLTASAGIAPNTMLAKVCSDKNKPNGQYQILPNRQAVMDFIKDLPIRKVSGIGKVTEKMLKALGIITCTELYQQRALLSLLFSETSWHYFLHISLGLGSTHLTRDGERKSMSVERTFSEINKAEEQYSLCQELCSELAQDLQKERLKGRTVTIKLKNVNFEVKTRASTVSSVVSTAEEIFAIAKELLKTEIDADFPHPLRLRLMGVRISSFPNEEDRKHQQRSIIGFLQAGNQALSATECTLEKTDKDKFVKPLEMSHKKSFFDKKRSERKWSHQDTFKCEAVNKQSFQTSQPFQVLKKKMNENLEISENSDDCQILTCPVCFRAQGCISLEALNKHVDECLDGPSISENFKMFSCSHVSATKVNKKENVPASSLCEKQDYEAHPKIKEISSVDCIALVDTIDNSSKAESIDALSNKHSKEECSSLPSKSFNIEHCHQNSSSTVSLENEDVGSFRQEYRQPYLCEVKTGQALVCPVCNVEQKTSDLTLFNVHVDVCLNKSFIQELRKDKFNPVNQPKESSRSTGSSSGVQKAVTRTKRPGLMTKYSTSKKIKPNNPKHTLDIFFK
#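 10 nM Pol kappa preincubated 15 min at room temperature with compounds, then reaction started with substrate at 50 nM final. Fluorescence read kinetically at 0 and 10 min; buffer-only wells served as negative control.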
# PGK validate – qHTS for inhibitors of Phosphogylcerate Kinase: Hit Validation Screen; shares compounds with Pol kappa inh-1; TbPGK coupled GAPDH assay, Kinase-Glo luminescence; Potency, µM (titrated, usually from 57.5 µM), inactives show top-dose activity change, negative = inhibition, most hits filed as inhibitors; hit rate 79% among 500; AID 686980, 2013; further: potency means the concentration at half of the fitted maximal effect; on the % scale 0 is the no-effect control and ±100 the full control effect; nearly all actives have a fitted effect of over 65% in size
# Pol iota confirm – qHTS for Inhibitors of Polymerase Iota: Confirmatory Assay for Cherry-picked Compounds; shares compounds with Pol kappa inh-1; Pol iota primer extension, TAMRA/BHQ fluorescence; Potency, µM, actives largely listed as inhibitors; hit rate 77% among 1,500; AID 720496, 2013; further: potency means the concentration at half of the fitted maximal effect
# GALK inh confirm – Confirmation Assay for Inhibitors of Human Galactokinase (GALK) | shares compounds with Pol eta inh-1 | purified GALK, Kinase-Glo ATP depletion luminescence | Potency, µM (series often up to 115 µM), for the others: top-dose activity, negative = inhibition, hits mostly inhibitors | hit rate 70% among 150 | AID 2015, 2009
# Redox cycling – Confirmatory Assay for Inhibitors of Human Galactokinase (GALK): Phenol-HRP redox assay counterscreen; shares compounds with Pol eta inh-1; Phenol red-HRP H2O2 redox cycling, absorbance 600 nm; Potency, µM (top dose mostly 115 µM), without a hit: top-dose activity change, negative = H2O2 signal, usual class: inhibitors; hit rate 40% among 150; AID 2035, 2009
# HEK293 tox – Secondary Assay for Inhibitors of Human Galactokinase (GALK): HEK-293 Cell Viability Assay; hit rate 10% among 170; shares compounds with Pol eta inh-1; AID 2547, 2010; Potency, µM (doses to about 46.1 µM), inactives show top-dose activity change, negative = cytotoxicity, usual class: inhibitors; HEK-293 viability, ATP luminescence (CellTiter-Glo), 24/48 h; further: potency means the concentration at half of the fitted maximal effect; on the % scale 0 is the no-effect control and ±100 the full control effect
# Pol kappa inh-2 – qHTS for Inhibitors of Polymerase Kappa: Confirmatory Assay for Cherry-picked Compounds | shares compounds with Pol eta inh-1 | hit rate 76% among 920 | Potency, µM, usual class: inhibitors | purified Pol-kappa, fluorescent strand-displacement substrate; further: potency means the concentration at half of the fitted maximal effect
# Pol eta inh-2 – qHTS for Inhibitors of Polymerase Eta: Confirmatory Assay for Cherry-picked Compounds | shares compounds with Pol eta inh-1 | Pol eta primer extension, TAMRA/BHQ fluorescence, 10 min | Potency, µM, usual class: inhibitors | hit rate 64% among 2,600 | AID 720502, 2013; further: potency means the concentration at half of the fitted maximal effect
# * marks the source's active call; other numbers are inactive results; ? = inconclusive; · = no result shown; [ ] = another dose, or the depositor's remark. Shown are actives, neighbours in structure and some others; about 2.4% of the full set was active somewhere. The call rests on the fitted dose curve; in most records, active means well fitted curve in the direction sought with a large enough effect; inconclusive means small, poorly fitted or top-dose-only effect, or another doubt; inactive means no such curve, though single readings can be large; an effect the other way counts as inactive or inconclusive.
SMILES,POLB inh,Pol eta inh-1,Pol iota inh,TDP1 inh,FEN1 inh,Pol kappa inh-1,Pol iota confirm,Pol eta inh-2,others
O=C(O)C1=CCC=CC1C(=O)O (stereo not given),·,5.01µM*,·,·,·,·,21.2*,15.1*,PGK validate=3.26µM*
Cc1ccc(C)n1/N=C1/NC(=O)CS1,17.8µM*,2.24µM*,2.51µM*,·,31.6µM*,10µM*,42.3*,30.1*,PGK validate=?
COc1cc2c(-c3ccc(O)cc3)nc3c(c(C)nn3-c3ccccc3)c2cc1OC,?,?,?,?,?,-10.8%,23.8*,67.5*,
O=C(CSc1ccsc1[N+](=O)[O-])Nc1cccc(F)c1,7.08µM*,22.4µM*,?,·,?,22.4µM*,67*,47.8*,
COc1ccc(NC(=O)Cn2c(=O)c3ccccc3n3nncc23)c(OC)c1,4.1%,-5.1%,-1.7%,3.8%,-1.9%,-20.1%,·,·,
COc1ccc(NC(=S)Nc2ccc3nc(C)c(C)nc3c2)cc1,4.0%,-16.9%,32.9%,3.2%,3.2%,-2.3%,·,·,
Cc1ccc(CNc2nc(-c3ccco3)nn2S(C)(=O)=O)cc1,-21.5%,-15.8%,-16.8%,0.5%,1.9%,-12.4%,·,·,
CC(C)(C)c1ccc(-c2nc(SCC(=O)Nc3ccc(Cl)cc3)[nH]c(=O)c2C#N)cc1,79.4µM*,28.2µM*,44.7µM*,·,20µM*,?,?,?,Pol kappa inh-2=?
Nc1ccc2c(c1)C(=O)C(=O)c1ccccc1-2,5.01µM*,0.794µM*,1µM*,-6.6%,?,-8.5%,6.7*,4.78*,PGK validate=1.63µM*;GALK inh confirm=2.37µM*;Redox cycling=1.33µM*;HEK293 tox=7.91µM*
COC(=O)c1ccc(COc2ccc(/C=N/Nc3cccc(C(=O)O)c3)cc2)cc1,-30.5%,17.8µM*,31.6µM*,39.8µM*,-11.6%,?,59.7*,26.9*,
COc1cc(/C=N/NC(N)=O)ccc1OCC(=O)Nc1ccc(C)c(C)c1,?,28.2µM*,31.6µM*,-5.3%,?,89.1µM*,42.3*,75.7*,
Cc1nnc(NS(=O)(=O)c2ccc(N)cc2)s1,-13.3%,-15.2%,-3.9%,11.0%,-12.0%,-5.1%,·,·,
Cc1ccc(-c2ccc(/C=N/NC(=O)c3ccccc3O)o2)cc1,?,·,·,-5.1%,·,·,·,·,
Cc1csc2nc(COc3ccc(NC(=O)COc4ccccc4F)cc3)cc(=O)n12,10.5%,2.5%,8.9%,3.8%,10.1%,-13.0%,·,·,
CC(C)n1c(SCC(=O)Nc2nncs2)nnc1C1CC1,-1.6%,-4.8%,-27.6%,-4.4%,0.0%,-20.4%,·,·,
CCCN(CCC)C(=O)CN1C(=O)CSc2ccc(S(=O)(=O)N3CCC(C)CC3)cc21,-1.5%,-13.3%,18.8%,6.8%,4.5%,-4.1%,·,·,
O=C(N/N=C/c1ccc(O)cc1O)C(=O)N/N=C/c1ccc(O)cc1O,?,-17.8%,?,·,-18.9%,-13.6%,9.47*,16.9*,
Oc1ccc(/C=N/N=C/c2ccc(O)c(O)c2)cc1O,0.447µM*,0.708µM*,1.26µM*,·,?,0.891µM*,6.7*,4.26*,PGK validate=1.3µM*;Pol kappa inh-2=4.74*
O=C(Nc1ccc(-c2nc3ncccc3o2)cc1)c1ccc([N+](=O)[O-])o1,50.1µM*,11.2µM*,?,6.6%,10.4%,-9.2%,75.2*,75.7*,
Cc1nn(-c2ccccc2)c(Cl)c1/C=N/Nc1ccc(S(=O)(=O)Nc2ccccc2C(=O)O)cc1[N+](=O)[O-],44.7µM*,35.5µM*,39.8µM*,1.0%,?,?,?,42.6*,Pol kappa inh-2=23.8*
Cc1cc2c(cc3c(SCc4ccccc4Cl)nnc(C)n32)o1,5.6%,-25.1%,7.9%,5.1%,-20.4%,-5.6%,·,·,
CCc1ccccc1NC(=O)c1ccc(Cn2nc(N3CCN(c4ccccc4)CC3)ccc2=O)o1,15.8µM*,-4.4%,79.4µM*,0.0%,10.3%,?,?,75.7*,Pol kappa inh-2=33.6*
COc1cc(/C=C2\C(=O)NN(c3ccccc3)C2=O)cc([N+](=O)[O-])c1O,12.6µM*,12.6µM*,12.6µM*,?,?,?,37.7*,26.9*,
CCOc1cc(/C=C2\NC(=O)NC2=O)cc([N+](=O)[O-])c1O,4.8%,-14.0%,55.5%,-3.9%,-17.2%,-21.7%,·,·,
Cc1cccn2c(=O)c3cc(C(=O)NCc4ccco4)c(=N)n(CCc4ccccc4)c3nc12,?,?,?,2.5%,-5.7%,-25.9%,·,·,
